Reference: PubChem BioAssay (NCI)
Compounds without any hit were thinned out: in the full panel of roughly 83,000, 20% have a hit.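 Results are percent growth after 48 hours of single-concentration exposure. 100 means growth as in untreated cells, lower positive values show inhibition; negative values down to -100 show cell death.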 Values without a mark were called inactive. The source made the active and inactive calls. Rule for the calls: active = growth percent below 10; inactive = the rest.

Key:
Experiment in all cases: NCI-60 one-dose screen, 48 h (100 = growth as untreated, 0 = no growth, -100 = all killed)
Conditions in all cases: 10 µM unless noted
[1] = test system: K-562 leukemia
[2] = test system: MALME-3M melanoma
[3] = test system: MDA-MB-231 breast
[4] = test system: RXF 393 renal
[5] = test system: SF-268 CNS
[6] = test system: SF-295 CNS
[7] = test system: SF-539 CNS
[8] = test system: UACC-257 melanoma
[9] = test system: M14 melanoma
[10] = test system: HCT-15 colon

Compound	growth [1]	growth [2]	growth [3]	growth [4]	growth [5]	growth [6]	growth [7]	growth [8]	growth [9]	growth [10]
Cc1ccc(C(O)C2=CC(=O)c3ccccc3C2=O)cc1 (stereo not given)	112%	107%	71.1%	109%	107%	97.6%	95.3%	102%	95.7%	93.3%
O=C(Nc1ccc(Cl)cc1Cl)Nc1ccc(-c2cccnc2)cc1N1CCC(CO)CC1	17.7%	41.3%	13.6%	49.5%	48.4%	81.6%	30.9%	47.8%	36%	26.8%
O=C(CCc1nnc(Cn2ccnc2)o1)c1nc2ccccc2[nH]1	101%	77.8%	89.7%	124%	111%	111%	100%	114%	105%	100%
O=C(/C=C/c1cccnc1)/C=C/c1cccnc1	-15.2% (active)	-8.19% (active)	20.4%	-84.9% (active)	-64% (active)	41.6%	-46.1% (active)	31.2%	-47.3% (active)	-9.07% (active)
Cc1ccc([N+](=O)[O-])cc1NC(=O)Nc1cccc(F)c1	31.4%	99.6%	93.4%	126%	100%	50.3%	85.1%	82%	67.7%	68.4%
Clc1ccc2c(Nc3ccc4oc(NCCN5CCCC5)nc4c3)ccnc2c1	20.8%	105%	37.3%	81.8%	72.5%	106%	47.6%	108%	50.7%	49.3%
Cn1c(N)c(N=O)c(=O)[nH]c1=O	93.3%	104%	112%	114%	110%	114%	105%	107%	97.9%	112%
NC(=O)N/N=C/c1ccc(Br)o1	104%	106%	99%	112%	99.6%	103%	101%	105%	101%	96.1%
c1ccc2cc(C[n+]3ccn(CCCCCCCn4cc[n+](Cc5ccc6ccccc6c5)c4)c3)ccc2c1	19.1%	-9.13% (active)	49%	74%	34.4%	21.6%	33.4%	15.8%	47.1%	82.6%
CCCCc1nc(Cl)c(CO)n1Cc1ccc(-c2ccccc2-c2nn[nH]n2)cc1	105%	101%	99.1%	105%	115%	99.9%	100%	104%	101%	106%
c1ccc(-c2nnc(Nc3nnc(-c4ccccc4)s3)s2)cc1	111%	101%	102%	105%	103%	102%	101%	99.1%	105%	102%
COc1ccc2[nH]c(-c3ccccc3)cc2c1	76.5%	122%	90%	100%	110%	105%	103%	87.5%	112%	97%
O=C(Oc1ccc[nH]c1=O)c1cccc(Cl)c1	104%	104%	103%	163%	101%	108%	88.2%	113%	95.8%	91.2%
O=C(Nc1ccc(Cl)cc1)Nc1ccc(Nc2nncc3ccccc23)cc1	9.49% (active)	38.5%	36.6%	65.7%	42.4%	17.8%	33%	15.3%	19.3%	18.3%
